{"source": "PubChem BioAssay AID848", "about": "(Columbia University Molecular Screening Center, 2007)", "note": "About 160 (0.17%) of roughly 93,000 compounds were called active.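 Rule for the calls: active = cell count reduction exceeding the screen mean by over 5 SD, scaled to untreated wells per plate (cut at about 78% in these data); inactive = the rest.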 This excerpt belongs to a sample that is enriched for actives."}
{"assay": "HUVEC nuclei count loss under TNFa – imaging, Hoechst nuclei count, cytotoxicity control for VCAM1 expression modulator project, primary screen (AID 848);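 note: cells counted after 24 h of TNF alpha exposure following the 1 h pretreatment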", "conditions": "HUVEC TNFalpha-stimulated, at 2 µM, stronger effect = higher value"}
{"compound": "CCn1c(SC)nc(O)c(C(c2ccc(OC)c(O)c2)c2c(O)nc(SC)n(CC)c2=O)c1=O", "cell count reduction": "-7.3% (inactive)"}
{"compound": "N#Cc1ccccc1CN1C(=O)S/C(=C/c2cccn2-c2cccc(C(=O)O)c2)C1=O", "cell count reduction": "7.4% (inactive)"}
{"compound": "Cc1ccc2nc(Nc3ccccc3O)nc(-c3ccccc3)c2c1", "cell count reduction": "-13.2% (inactive)"}
{"compound": "Cc1cc(C)nc(SC(C)C(=O)N/N=C/c2cccs2)n1", "note": "(stereo not given)", "cell count reduction": "-19.7% (inactive)"}
{"compound": "CC(C)(CCl)C(=O)Nc1ccc(Sc2ccc(F)cc2)cc1", "cell count reduction": "-6.3% (inactive)"}
{"compound": "CC1(C)Cc2c(sc3nc(SCC(=O)NCc4ccccc4)n(-c4ccccc4)c(=O)c23)CS1", "cell count reduction": "-2.4% (inactive)"}
{"compound": "O=C1Nc2cc(Cl)c(Cl)cc2N(O)N1c1cc(Cl)cc(Cl)c1", "cell count reduction": "-19.6% (inactive)"}
{"compound": "CCC(C(=O)NCc1ccc(OC)cc1)n1nc(C)n2c(cc3occc32)c1=O", "note": "(stereo not given)", "cell count reduction": "-4.6% (inactive)"}
{"compound": "CCC(=O)Nc1ccc(C(=O)Nc2cccc(OC)c2)cc1", "cell count reduction": "-29.2% (inactive)"}
{"compound": "COc1ccc(CN2CCn3ncc(C(=O)Nc4ccc(Cl)cc4Cl)c3C2=O)cc1", "cell count reduction": "-5.8% (inactive)"}
{"compound": "Cc1c(NC(=O)/C=C/C(=O)O)cccc1[N+](=O)[O-]", "cell count reduction": "-2.4% (inactive)"}
{"compound": "COc1cc(/C=N/O)cc(Br)c1OS(=O)(=O)c1ccc(C)cc1", "cell count reduction": "-20% (inactive)"}
{"compound": "C=CCn1c(SCC(=O)c2c(N)n(C)c(=O)n(C)c2=O)nc2sc(CC)cc2c1=O", "cell count reduction": "-45.1% (inactive)"}
{"compound": "C/C(=N\\NS(=O)(=O)c1cccc([N+](=O)[O-])c1)c1cc2ccccc2o1", "cell count reduction": "-56% (inactive)"}
{"compound": "COC(=O)c1cccc(N(C(=O)c2ccco2)C(C(=O)NC2CCCC2)c2ccco2)c1", "note": "(stereo not given)", "cell count reduction": "1.3% (inactive)"}
{"compound": "CCOC(=O)C1=C(C)Nc2sc(C(=O)c3ccc(Br)cc3)c(N)c2C1c1ccc(C(=O)OC)cc1", "note": "(stereo not given)", "cell count reduction": "-15.9% (inactive)"}
{"compound": "CN(C(=O)CC(NC(=O)c1ccccc1)(c1ccccc1)c1ccccc1)c1ccccc1", "cell count reduction": "3.7% (inactive)"}
{"compound": "O=C(CNC(=O)OCc1ccccc1)Oc1cc2oc(=O)cc(-c3ccccc3)c2cc1Cl", "cell count reduction": "0% (inactive)"}
{"compound": "CSc1nc2ccccc2cc1/C=C(\\C#N)c1ccc(Cl)cc1Cl", "cell count reduction": "-9% (inactive)"}
{"compound": "Cc1cc(=O)oc2cc(OC(C)C(=O)Nc3ccc(N4CCOCC4)cc3)ccc12", "note": "(stereo not given)", "cell count reduction": "-7.6% (inactive)"}
{"compound": "c1ccc(C2CCC(N3CCC(N4CCCCC4)CC3)CC2)cc1", "note": "(stereo not given)", "cell count reduction": "-1.7% (inactive)"}
{"compound": "N/C(=N\\OC(=O)CCc1ccccc1)c1ccc(Cl)cc1", "cell count reduction": "-44% (inactive)"}
{"compound": "Cc1cccc(N(C(=O)c2ccc(CN3CCOCC3)o2)C(C(=O)NC2CCCCC2)c2ccc(F)cc2)c1", "note": "(stereo not given)", "cell count reduction": "-36.1% (inactive)"}
{"compound": "Fc1ccccc1COc1ccccc1CNCc1ccncc1", "cell count reduction": "2.6% (inactive)"}
{"compound": "O=C(CSc1ccc(/C=N/NC(=O)c2cccc(F)c2)o1)Nc1ccccc1", "cell count reduction": "-19.1% (inactive)"}
{"compound": "Cc1ccc(-n2nc(N)c3c(=O)oc(N(C)C)nc32)cc1", "cell count reduction": "5% (inactive)"}
{"compound": "COc1cc(OC)cc(C(=O)NC(=S)N2CCN(c3ccc(C(F)(F)F)cc3[N+](=O)[O-])CC2)c1", "cell count reduction": "-5.1% (inactive)"}
{"compound": "C/C(=N\\NS(=O)(=O)c1ccc(Br)cc1)c1cccs1", "cell count reduction": "-23.7% (inactive)"}
{"compound": "CCOC(=O)/C(=C\\c1ccc([N+](=O)[O-])cc1)C(=O)c1cc(C(C)=O)c(Nc2ccccc2)s1", "cell count reduction": "5.8% (inactive)"}
{"compound": "c1ccc2c(CSCc3nc4ccccc4[nH]3)cccc2c1", "cell count reduction": "-12.2% (inactive)"}
{"compound": "CCOc1cccc(SCc2noc(C(=O)NC(C)C)c2C(=O)O)c1", "cell count reduction": "-41.1% (inactive)"}
{"compound": "Cc1ccc(C2CC2C(=O)NN)cc1", "note": "(stereo not given)", "cell count reduction": "-10.3% (inactive)"}
{"compound": "Cc1cccc(N2CCN(S(=O)(=O)c3ccc4[nH]c(=O)c(=O)[nH]c4c3)CC2C)c1", "note": "(stereo not given)", "cell count reduction": "-4.3% (inactive)"}
{"compound": "O=C(Cc1ccc2c(c1)CCCC2)Nc1ccccc1Cl", "cell count reduction": "7.2% (inactive)"}
{"compound": "CC(C(=O)Nc1ccc(F)c(F)c1F)N1CCCCCC1", "note": "(stereo not given)", "cell count reduction": "0% (inactive)"}
{"compound": "CC(C)c1ccc(/C=C/C(=O)NNC(=O)c2cccnc2)cc1", "cell count reduction": "-4.2% (inactive)"}
{"compound": "Clc1ccc(-n2nnnc2CN2CCCCC2)cc1Cl", "cell count reduction": "-12.5% (inactive)"}
{"compound": "O=C(Nc1ccccc1Cl)O/N=C(/c1ccccc1)c1ccccn1", "cell count reduction": "9.5% (inactive)"}
{"compound": "COCCn1c(SCc2nc3cc(OC)c(OC)cc3c(=O)[nH]2)nnc1-c1ccncc1", "cell count reduction": "-3.6% (inactive)"}
{"compound": "O=C1CCCC2=C1C(c1ccccc1)n1c(s/c(=C/c3cccc(F)c3)c1=O)=N2", "note": "(stereo not given)", "cell count reduction": "-15.2% (inactive)"}
{"compound": "COc1ccc(NC(=O)/C(Cl)=C(/Cl)S(=O)Cc2ccc(C)cc2)cn1", "note": "(stereo not given)", "cell count reduction": "81.9% (active)"}
{"compound": "O=S(=O)(N/N=C\\c1cccn1-c1ccccc1)c1ccc2ccccc2c1", "cell count reduction": "-15.3% (inactive)"}
{"compound": "COc1ccc(C)cc1NC(=O)CCC(=O)Nc1nnc(C(F)(F)F)s1", "cell count reduction": "-16% (inactive)"}
{"compound": "COc1ccc(-c2c(C(C)=O)c(C)nc3sc4c(=O)n(-c5ccc(C)cc5)nnc4c23)cc1", "cell count reduction": "-14.8% (inactive)"}
{"compound": "CN1/C(=c2/s/c(=C3/C(=O)N(c4ccccc4)NC3=Nc3ccccc3)n(C)c2=O)C(C)(C)c2ccccc21", "cell count reduction": "3.8% (inactive)"}
{"compound": "O=C(c1ccccc1)C(Cn1cncn1)C(Sc1ccccc1)c1ccccc1", "note": "(stereo not given)", "cell count reduction": "-17.7% (inactive)"}
{"compound": "O=C(CCCN1C(=O)c2ccccc2C1=O)Oc1ccc(Cl)cc1", "cell count reduction": "-17.1% (inactive)"}
{"compound": "Cc1cc2c(cc1C)N(C(=O)CN1C(=O)c3ccccc3C1=O)C(C)(C)c1ssc(=S)c1-2", "cell count reduction": "-9.3% (inactive)"}
{"compound": "O=C(CSc1nnc(-c2c[nH]c3ccccc23)o1)c1ccccc1", "cell count reduction": "-13.6% (inactive)"}
{"compound": "Cc1nnc(NC(=O)CSc2nc(C3CCCCC3)nc3ccccc23)s1", "cell count reduction": "-7.9% (inactive)"}
{"compound": "CCc1ccc(C(=O)CSc2nnc(C)c(=O)[nH]2)cc1", "cell count reduction": "-4.6% (inactive)"}
{"compound": "O=C(NCC1CCCO1)/C(=C\\c1ccco1)NC(=O)c1ccccc1", "note": "(stereo not given)", "cell count reduction": "4.8% (inactive)"}
{"compound": "O=C(c1cccc(F)c1)N1CCN(c2ccc([N+](=O)[O-])c(N3CCCCC3)c2)CC1", "cell count reduction": "-7.8% (inactive)"}
{"compound": "Cc1ccc(/C=N/NC(=O)c2sccc2OCc2ccc(F)cc2)cc1", "cell count reduction": "-8.8% (inactive)"}
{"compound": "CCNC(=S)N1CCN(C(=O)c2ccco2)CC1", "cell count reduction": "15% (inactive)"}
